This note sets out measurements from PubChem BioAssay (NCATS).

Results filed as inconclusive are left out. Active and inactive are the calls of the source. Unless noted, how the calls were made is not given here.

A short description of assay [1]: qHTS profiling of the MIPE4 collection as inhibitors of Plasmodium falciparum (3D7) proliferation (AID 743344).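 Further: scaled between DMSO vehicle wells and 0.29 µM artemisinin as full inhibition.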 To be noted: P. falciparum 3D7 in erythrocytes, SYBR Green DNA fluorescence, 72 h; at 28.5 µM unless noted. In a few lines: (§1)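 Parasite DNA was quantified by SYBR Green I fluorescence (ex 485, em 535 nm) after overnight lysis in saponin/Triton buffer at room temperature. Cultures at 0.3% parasitemia and 2.5% hematocrit were first exposed to compound for 72 h at 37 C; signals were normalised to artemisinin (0.29 uM) and vehicle wells.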

Assay [2] can be described thus: qHTS profiling of the MIPE4 collection as inhibitors of Plasmodium falciparum (DD2) proliferation (Rep 2) (AID 743346). To be noted: P. falciparum Dd2 in erythrocytes, SYBR Green DNA, 72 h; at 28.5 µM unless noted. In a few lines:
as §1
(qHTS replaces the single test concentration by a dilution series.)

Assay [3] can be described thus: qHTS profiling of the MIPE4 collection as inhibitors of Plasmodium falciparum (HB3) proliferation (AID 743347).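 Further: plate controls were DMSO vehicle wells for no effect and artemisinin wells for full effect.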 To be noted: P. falciparum HB3 in erythrocytes, SYBR Green DNA, 72 h; at 28.5 µM unless noted. A digest of the protocol:
as §1

Assay [4] in a line: High-throughput drug toxicity screening in the BPDCN cell line Gen2.2 (AID 1224824).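 Further: cells exposed to compounds for 48 h before reading.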 To be noted: Gen2.2 BPDCN cells; at 45.8 µM (top of the series) unless noted. In a few lines: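 Gen2.2 cells (500/well) in phenol red-free RPMI with 10% FBS were exposed to compounds for 48 h at 37 °C, 5% CO2. Viability was read by CellTiter-Glo luminescence and normalized to DMSO (100%) and 9.2 uM bortezomib (0%).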

Assay [5] is described as follows: High-throughput drug toxicity screening in the BPDCN cell line Cal-1 (AID 1224825). To be noted: Cal-1 BPDCN cell viability, qHTS; at 45.8 µM (top of the series) unless noted. A digest of the protocol: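 CellTiter-Glo luminescence after 48 h compound exposure; percent activity scaled with DMSO as 100% and bortezomib (9.2 uM final) as 0%. Cal-1 cells seeded at 500/well in RPMI, 10% FBS, no phenol red.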

Assay [6] can be described thus: qHTS assay for measurement of the activity of small molecule inhibitors on Zika virus induced Caspase-3 activity in human iPSC derived neural progenitor cells (hNPCs) (AID 1224857; active means well fitted curve in the direction sought with a large enough effect; an effect the other way counts as inactive or inconclusive; further: % of control where 0% means no effect; nearly all actives have a fitted effect of over 65% in size). A digest of the protocol:
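Caspase-3/7 induction by a 6-hour ZIKV infection was quantified with a luminescent Caspase-Glo 3/7 reagent incubated 30 minutes at room temperature. Compounds were preincubated with hNPCs for 1 hour; inhibition was calculated against uninfected and infected control wells.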

Assay [7] in a line: qHTS assay for measurement of the activity of small molecule inhibitors on Zika virus induced Caspase-3 activity in human astrocytoma cells (AID 1224859; active means well fitted curve in the direction sought with a large enough effect; an effect the other way counts as inactive or inconclusive;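 further: plate controls were ZIKV-infected untreated cells for no effect and uninfected cells for full effect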). A digest of the protocol: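 In SNB-19 cells plated at 250 cells/well and grown 16-20 h, compounds were applied 1 h before ZIKV (2 FFU/cell). Six hours later caspase-3/7 luminescence was recorded.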
The nature of assay [8]: qHTS Screen of the MIPE 4.0 Collection Against Ewings Sarcoma (RDES) (AID 1259252; active means well fitted curve in the direction sought with a large enough effect; an effect the other way counts as inactive or inconclusive; further: nearly all actives have a fitted effect of over 35% in size; further: potency means the concentration at half of the fitted maximal effect). A digest of the protocol:
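Viability screen: 48 h incubation at 37C, 95% humidity, 5% CO2 with serially titrated compound, followed by CellTiter-Glo readout.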

Assay [9] is described as follows: qHTS profiling of the MIPE4 collection as inhibitors of Plasmodium falciparum (DD2) proliferation (AID 743345). As to conditions: P. falciparum Dd2 in erythrocytes, SYBR Green DNA, 72 h; at 28.5 µM unless noted. In a few lines:
as §1

A short description of assay [10]: qHTS profiling for inhibitors of Plasmodium falciparum (HB3) proliferation (AID 743324; active means well fitted curve in the direction sought with a large enough effect; an effect the other way counts as inactive or inconclusive;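 further: 100% = DMSO vehicle wells and 0% = artemisinin-treated control wells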). To be noted: Plasmodium falciparum HB3 blood-stage proliferation; at 28.7 µM (top of the series) unless noted. In a few lines:
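SYBR Green fluorescence (485 ex/535 em) of lysed cultures, incubated overnight at room temperature in the dark, quantifies parasite DNA. Infected erythrocytes at 0.3% parasitemia and 2.5% hematocrit were exposed 72 h; values normalized to DMSO and 0.29 uM artemisinin controls.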

In assay [1], `CN(C)c1nc(Cc2ccc(NC(=O)c3ccc(C(F)(F)F)cc3)cc2)nc(N(C)C)c1CC(=O)O` registered a parasite growth, % of DMSO control of 88.9%. The parasite growth, % of control (lower = inhibition) in assay [2] is 75.7%. In assay [3], this molecule gave a growth, % of control of 95.1%. Also, the cell viability, % of control (lower = more cytotoxic) in [4] amounted to 204%. Further, the viability (% of control) in assay [5] turned out to be 132%. The Potency entry in assay [6], in [7] and in assay [8] was “inactive” throughout.
Take `Cc1ccc(C(=O)N(CCCN)[C@@H](c2oc3cc(Cl)ccc3c(=O)c2Cc2ccccc2)C(C)C)cc1`: the parasite growth remaining, % of DMSO control (lower = more inhibition) in [9] worked out at 8.7%. Besides, in assay [2], the parasite growth, % of control (lower = inhibition) worked out at 8.99%. In assay [3], this molecule gave a growth, % of control of 5.08%. Also, in assay [4], the cell viability, % of control (lower = more cytotoxic) came out at 8.98%. Further, the viability (% of control) in assay [5] stood at 3.72%. Further, the Potency entry in [6], in assay [7] and in assay [8] was “inactive” each time.
For the molecule `COc1cc(Nc2nc3ccccc3nc2NS(=O)(=O)c2ccc(NC(=O)c3ccc(C)c(OC)c3)cc2)cc(OC)c1`, the parasite growth, % of DMSO control in assay [1] stood at 42%. In addition, in assay [9], the parasite growth remaining, % of DMSO control (lower = more inhibition) was 40.5%. The growth, % of control in [3] came to 17.6%. Besides, the cell viability, % of control (lower = more cytotoxic) in [4] came out at 32.5%. Moreover, the viability (% of control) in [5] is 78.5%. The Potency entry in assay [6] and in assay [7] was “inactive” throughout. Further, in [8], the Potency was 18.7 µM (active).
As to `CCCCN(CCCC)CC(O)c1cc(Cl)cc2c1-c1ccc(Cl)cc1C2=Cc1ccc(Cl)cc1` (stereo unspecified), the parasite growth, % of DMSO control in assay [1] was determined as 8.66%. Further, in [9], the parasite growth remaining, % of DMSO control (lower = more inhibition) was found to be 7.19%. Moreover, the parasite growth, % of control (lower = inhibition) in assay [2] worked out at 11.5%. Further, the growth, % of control in [3] was determined as 11.8%. Moreover, the cell viability, % of control (lower = more cytotoxic) in assay [4] amounted to 27%. In addition, the viability (% of control) in assay [5] was found to be 63%. Moreover, the Potency result in [6], in assay [7] and in assay [8] was “inactive” in each case.
Consider `C[C@@]1(C(=O)Nc2ccc(F)nc2)CCCN1c1nc(Nc2cc(C3CC3)[nH]n2)c2cccn2n1`, for which the parasite growth, % of DMSO control in [1] came out at 10.3%. In addition, the parasite growth remaining, % of DMSO control (lower = more inhibition) in assay [9] turned out to be 14.6%. Also, in [3], the growth, % of control turned out to be 4.94%. The cell viability, % of control (lower = more cytotoxic) in assay [4] is 131%. In addition, the viability (% of control) in assay [5] turned out to be 17.3%. In addition, the Potency result in [6] and in [7] was “inactive” each time. The Potency in assay [8] was 2.64 µM (active).
As for `N#Cc1c(N(CC(=O)O)CC(=O)O)sc(C(=O)O)c1CC(=O)O`, in [1], the parasite growth, % of DMSO control amounted to 86.7%. Besides, the parasite growth remaining, % of DMSO control (lower = more inhibition) in assay [9] was 91.9%. Moreover, the parasite growth, % of control (lower = inhibition) in assay [2] stood at 139%. Moreover, the growth, % of control in [3] amounted to 105%. The cell viability, % of control (lower = more cytotoxic) in assay [4] came to 5.77%. Also, the viability (% of control) in assay [5] amounted to 9.17%. Further, the Potency entry in [6] and in [7] was “inactive” in each case.
In turn, `Cc1cc2c(cc1C1(c3ccc(C(=O)O)cn3)CC1)C(C)(C)CCC2(C)C` registered a remaining proliferation (% of control), lower = more inhibition in assay [10] of 94.8%. In [1], this molecule returned a parasite growth, % of DMSO control of 58.3%. In addition, the parasite growth remaining, % of DMSO control (lower = more inhibition) in [9] was found to be 95.5%. For the same molecule, in assay [2], the parasite growth, % of control (lower = inhibition) is 77.6%. Further, the growth, % of control in [3] was 78.5%. In [4], the cell viability, % of control (lower = more cytotoxic) is 529%. The viability (% of control) in assay [5] amounted to 121%. Also, the Potency entry in assay [6] and in assay [7] was “inactive” in each case.
In assay [1], `N[C@@H](CC(=O)N1CCn2c(nnc2C(F)(F)F)C1)Cc1cc(F)c(F)cc1F` yielded a parasite growth, % of DMSO control of 94.7%. Besides, the parasite growth remaining, % of DMSO control (lower = more inhibition) in assay [9] amounted to 104%. The parasite growth, % of control (lower = inhibition) in assay [2] worked out at 84.5%. The growth, % of control in assay [3] turned out to be 104%. In addition, in [4], the cell viability, % of control (lower = more cytotoxic) turned out to be 162%. Besides, in assay [5], the viability (% of control) amounted to 111%. Also, the Potency entry in assay [6] and in [7] was “inactive” throughout.
On to `CC(C)(C)c1[nH]cnc1C=c1[nH]c(=O)c(=Cc2ccccc2)[nH]c1=O`, for which, in [2], the parasite growth, % of control (lower = inhibition) was 23.1% [at 57.5 µM]. For the same molecule, the growth, % of control in assay [3] is 7.41% [at 57.5 µM]. Besides, in assay [4], the cell viability, % of control (lower = more cytotoxic) came out at 15.7% [at 92.2 µM]. Further, the viability (% of control) in [5] is 5.98% [at 92.2 µM]. For the same molecule, the Potency result in assay [6], in assay [7] and in [8] was “inactive” in each case.
Turning to `CNC(=O)c1cc(COc2nnc(Nc3ccc(Cl)cc3)c3ccoc23)ccn1`, in assay [10], the remaining proliferation (% of control), lower = more inhibition is 28.7%. This molecule gave a parasite growth, % of DMSO control in assay [1] of 40.5%. Further, the parasite growth remaining, % of DMSO control (lower = more inhibition) in assay [9] stood at 79.6%. Besides, the parasite growth, % of control (lower = inhibition) in assay [2] amounted to 52.9%. The growth, % of control in assay [3] turned out to be 48.2%. Moreover, the cell viability, % of control (lower = more cytotoxic) in assay [4] was determined as 159%. In [5], the viability (% of control) came to 92.9%. The Potency entry in assay [6] and in assay [7] was “inactive” throughout.
Regarding `CC(C)C[C@H](NC(=O)c1cc2ccccc2s1)C(=O)N1CCN(C(=O)[C@H](CO)NS(=O)(=O)c2ccc(Cl)cc2Cl)CC1`, in [10], the remaining proliferation (% of control), lower = more inhibition is 5.88%. The same molecule displayed a parasite growth, % of DMSO control in assay [1] of 11.1%. Moreover, in assay [9], the parasite growth remaining, % of DMSO control (lower = more inhibition) came to 47.5%. For the same molecule, the parasite growth, % of control (lower = inhibition) in assay [2] came out at 20.2%. In addition, the growth, % of control in assay [3] was 10.7%. The cell viability, % of control (lower = more cytotoxic) in [4] was 29.4%. In [5], the viability (% of control) turned out to be 67%. The Potency result in assay [6] and in assay [7] was “inactive” each time.
